# Source: PubChem BioAssay
# Only some compounds are listed: those with a hit (about 1.5% of all), similar ones and a draw of the others.
# PABP polyA inh = PABP poly(A) RNA binding inhibitors, primary screen, biochemical, fluorescence polarization, uHTS. Polyadenylate-binding protein 1 (Homo sapiens), P11940. calls only at 35 µM. 1% of 290,000 active. AID 2014, 2009;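 note: calls also rest on retests at 20 µM and on dose response follow-up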
# Target sequence (P11940 whole entry, looked up): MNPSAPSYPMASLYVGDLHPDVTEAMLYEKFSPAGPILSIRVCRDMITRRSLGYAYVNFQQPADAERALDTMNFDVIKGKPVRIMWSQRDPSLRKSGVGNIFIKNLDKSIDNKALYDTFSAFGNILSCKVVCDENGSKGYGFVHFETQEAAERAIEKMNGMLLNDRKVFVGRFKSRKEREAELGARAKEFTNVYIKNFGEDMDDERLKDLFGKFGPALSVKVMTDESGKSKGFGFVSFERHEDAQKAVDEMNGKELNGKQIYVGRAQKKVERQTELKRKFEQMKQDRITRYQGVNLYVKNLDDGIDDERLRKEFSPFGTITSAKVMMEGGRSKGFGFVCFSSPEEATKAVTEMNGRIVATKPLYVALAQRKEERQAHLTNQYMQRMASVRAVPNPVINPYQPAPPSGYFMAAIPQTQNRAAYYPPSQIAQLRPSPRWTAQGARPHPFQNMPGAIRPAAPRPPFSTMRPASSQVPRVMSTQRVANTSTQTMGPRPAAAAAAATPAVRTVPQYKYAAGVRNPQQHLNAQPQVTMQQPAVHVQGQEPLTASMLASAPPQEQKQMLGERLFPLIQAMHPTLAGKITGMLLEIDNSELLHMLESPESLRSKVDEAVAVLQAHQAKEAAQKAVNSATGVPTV
# eIF4H FP inh = human eIF4H binding inhibitors, primary screen, translation initiation inhibitor project, biochemical, uHTS, fluorescence polarization; 0.94% of 290,000 active; AID 2012, 2009; inhibition, % at 35 µM; eIF4H fluorescence polarization binding assay;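 note: calls also rest on retests at 20 µM and on dose response follow-up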
# eIF4E 4G PPI = eIF4E–eIF4G protein interaction inhibitors, primary screen, biochemical, uHTS, TR-FRET, eIF4GI fragment | Eukaryotic translation initiation factor 4E (Mus musculus) + Eukaryotic translation … | TR-FRET eIF4E-eIF4GI(517-606) binding, 2 h | inhibition, % at 21.7 µM | 0.37% of 220,000 active;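 active = inhibition above about 30%, limit read from the data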;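 note: 0% = full FRET control wells and 100% = background wells lacking eIF4GI fragment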
# PABP1 MLLE inh = inhibitors of PABP1 MLLE–PAM2 peptide binding, primary screen, biochemical, fluorescence polarization, FITC-PAM2, GST-MLLE; inhibition, % at 20 µM; 0.36% of 360,000 active; in the data active = inhibition above about 35%, passing the limit was not always enough;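 note: plate controls were DMSO wells with GST-MLLE for no effect and wells lacking GST-MLLE protein for full effect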
# * hit, by the source's call; i = inactive; ? = inconclusive; · = no result given; + = active, no number. Unless noted, the rule behind the calls is not given here.
SMILES,PABP polyA inh,eIF4H FP inh,eIF4E 4G PPI,PABP1 MLLE inh
N#CC(=C=[N-])c1nc2ccccc2nc1-[n+]1cccc(NC(=O)c2cccs2)c1,+,54*,-6,-8
O=C(NCc1ccccc1)C1Cc2c(-c3ccc(Cl)cc3)ccnc2O1 (configuration not stated),·,·,·,-3
O=C(C1CCN(C2CCN(C/C=C/c3ccccc3)CC2)CC1)N1CCOCC1,+,56*,0,-8
Cc1noc(/C=C/Nc2ccc(F)cc2F)c1[N+](=O)[O-],i,70,-3,50*
C[C@@H]1CN([C@H](C)CO)C(=O)CCCn2cc(nn2)CO[C@H]1CN(C)C(=O)Nc1ccnc(N2CCOCC2)c1,·,·,·,1
CC(=O)NC(c1ccccc1)c1cc(Cl)c2cccnc2c1O (configuration not stated),i,22,·,3
O=C(Nc1ccccc1)Nc1ccccc1NS(=O)(=O)c1cccs1,i,4,3,-2
CCOC(=S)N/C(=N\S(=O)(=O)c1ccccc1)c1ccccc1,i,3,0,16
Cc1ccc(S(=O)(=O)N2CCCCC2)cc1NC(=O)COC(=O)c1ccc2c(c1)OCO2,i,2.0*,-1,-3
O=C(Cc1cccs1)N/N=C/c1ccco1,i,3,0,-6
Cc1ccc(C)c(Nc2ncccc2C(=O)NCc2cccs2)c1,+,?,0,8
CC(C)OC(=O)N(C)C[C@H]1OCc2cn(nn2)CCCC(=O)N([C@H](C)CO)C[C@@H]1C,·,·,·,10
Cc1c(Cl)c([N+](=O)[O-])nn1CCCC(=O)O,i,+,6,-2
C[C@@H]1CN([C@H](C)CO)C(=O)CCCn2cc(nn2)CO[C@H]1CN(C)S(=O)(=O)c1ccc2c(c1)OCCCO2,·,·,·,0
Cc1ccc(S(=O)(=O)CCSc2nc(C)cc(C(F)(F)F)c2C#N)cc1,+,83*,11,-19
COc1ccc(OC(=O)CN2C(=O)C3C4CCC(C4)C3C2=O)cc1 (configuration not stated),+,64,6,-3
Nc1ccc2oc(-c3ccccc3Cl)cc(=O)c2c1O,+,90*,5,12
COc1ccccc1CNC(=O)COC(=O)c1cc(C)nc2ccccc12,·,·,·,7
CC(C)NC(=O)C1CCN(Cc2cccc(Oc3ccccc3)c2)CC1,+,90*,·,21
COc1ccc(-n2c(SCC3CNC(=O)O3)nnc2-c2ccc(Cl)cc2)cc1 (configuration not stated),i,3,2,-109
CCn1c(SCC(=O)Nc2nc(-c3ccc(C)cc3)cs2)nnc1-c1ccccc1,i,7,-5,-2
Nc1nc(=S)c2ncn([C@@H]3O[C@H](CO)[C@@H](O)[C@H]3O)c2[nH]1,·,·,·,38
CCN(CC)CCCN1C(=O)C(O)=C(C(=O)c2ccc(C)o2)C1c1ccc(C)o1 (configuration not stated),+,18,-2,0
O=C1CN(C(=O)/C=C/c2ccco2)c2ccccc2N1,i,71*,13,-16
CCOC(=O)Cc1csc(NC(=O)c2sc3nc4ccc(CC)cc4cc3c2N)n1,i,-2,-29,-18
SMILES,PABP polyA inh,eIF4H FP inh,eIF4E 4G PPI,PABP1 MLLE inh
C=CCSC1=N/C(=C\c2cc(OC)c3c(c2)OCO3)C(=O)S1,i,57*,-1,-15
O=C(Nc1ccc(N2CCOCC2)cc1)Nc1ccc2nc(-c3ccco3)c(-c3ccco3)nc2c1,i,107,-15,27
COc1ccc(CNC(=O)CSc2nnc3c(n2)[nH]c2ccccc23)cc1,i,-3,·,-3
COc1cccc(CNC(=O)CCC2CCCN(C(=O)c3cccc4c(C)c(C)[nH]c34)C2)c1 (configuration not stated),+,66*,3,8
CN1CCc2c(C#N)c(N3CCCCC3)nc(NCc3ccccc3)c2C1,+,74*,·,47
O=C1CN(C(=O)/C=C/c2ccc(Cl)cc2)c2ccccc2N1,i,5,-5,5
CCN(CC)c1ccc2cc(C(=O)Nc3cccnc3N3CCOCC3)c(=O)oc2c1,+,63*,·,·
CC(=O)Nc1cccc(-c2ccnc3c2CC(C(=O)Nc2cccc(OC(F)(F)F)c2)O3)c1 (configuration not stated),·,·,·,6
NC(=S)C(c1ccccc1)c1ncc(C(F)(F)F)cc1Cl (configuration not stated),i,-5,·,42*
Cc1oc(/N=C/c2ccccc2O)c(C#N)c1C,+,79*,-6,11
COc1ccc2c(C)cc(SCC(=O)N3CCOCC3)nc2c1,+,124*,-6,-86
Cc1ccc(-c2csc(NC(=O)CSc3nc4ccccc4c(=O)n3CCCN(C)C)n2)cc1,i,-8,31*,-6
Nc1c(C(=O)Nc2ccccc2)sc2nc3c(c(-c4ccco4)c12)CCCC3,i,20,-1,-12
CC(=O)c1ccc(-c2ccc(/C=C(/Sc3n[nH]c(C)n3)C(=O)O)o2)cc1,i,18,1,-124
Cc1ccc2c(c1)-c1c(ssc1=S)C(C)(C)N2C(=O)CSC1=NCCS1,i,-1,-15,32
COc1ccccc1C(=O)N1CCN(C(=O)[C@H]2O[C@@H](n3cnc4c(N)ncnc43)[C@H](O)[C@@H]2O)CC1,·,·,·,0
COc1ccc(CN2CCC[C@]3(N[C@H](c4ccc(C)cc4)[C@@H]4C(=O)N(Cc5ccccc5)C(=O)[C@@H]43)C2=O)cc1,·,·,·,-9
CNC(=O)C[C@H]1C(=O)N(C2CCCCC2)C[C@@H]1CSC,·,·,·,0
COc1ccccc1C(N)=S,i,0,-2,40*
COC(=O)c1cccc(CN2C(=O)C(C)Oc3ccc(C)cc32)c1 (configuration not stated),·,·,·,7
COc1cc(NC(=O)c2ccccc2-c2ccccc2)cc(OC)c1OC,i,-2,-10,·
COc1ccc(O)c(C(=O)c2cc(SCC(=O)O)c3nc4sc5c(c4c(=O)n3c2)CCCC5)c1,+,81*,39*,-14
CC[n+]1c(C)n(-c2ccccc2)c2ccc(C(=O)OC)cc21,+,1,3,-85
COc1cc(CC(=O)N2CCN(S(=O)(=O)c3ccc(C(C)C)cc3)CC2)cc(OC)c1OC,·,·,·,-3
COc1ccc(-c2cc(=O)oc3cc(OC(C)C(=O)NC(Cc4c[nH]c5ccc(O)cc45)C(=O)O)ccc23)cc1 (configuration not stated),i,9,·,2
SMILES,PABP polyA inh,eIF4H FP inh,eIF4E 4G PPI,PABP1 MLLE inh
CC1=C(C(=O)Nc2cc(-c3cccc(F)c3)[nH]n2)C2(CCCCC2)OC1=O,+,55*,3,6
O=C(NCC1CCCO1)c1cc(-c2ccncc2)nc2ccccc12 (configuration not stated),·,·,·,12
CC(C)n1nc(C(=O)Oc2cc(Cl)ccc2Cl)c2ccccc2c1=O,i,-7,2,5
O=C(c1cc2c(s1)CCCC2)N1CCN(Cc2ccc3c(c2)OCO3)CC1,i,-12,10,4
CN(Cc1ccccc1)C(=O)C1CCN(S(=O)(=O)c2ccc3nc4c(c(C(=O)O)c3c2)CCCC4)CC1,i,66*,·,-6
CCC(Sc1ccc2nnc(CCNS(=O)(=O)c3ccc(OC)cc3)n2n1)C(=O)OC (configuration not stated),i,-9,-2,-8
CCOC(=O)C1=CCN(S(=O)(=O)c2ccc(C)cc2)C1c1cccc(C)c1 (configuration not stated),·,·,·,-3
O=C(N/N=C/c1ccoc1)c1cc(O)cc(O)c1,+,96*,·,-7
